# Source: PubChem BioAssay (several laboratories)
# An excerpt weighted towards active compounds, which were near 1.5% of everything screened.
# RTF Ca sens inh – cardiac RTF calcium desensitization; inhibition, % at 7.15 µM; 340,000 compounds, 0.12% hits; IANBD-labeled cardiac RTF, Ca2+ fluorescence;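 active means inhibition above the mean inhibition of all tested compounds plus 3 SD, cut at about 17% in these data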;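 further: assay run at fixed EC70 calcium of 1.6 mM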
# cardiac RTF act – cardiac RTF calcium sensitization; IANBD-labeled TnC RTF fluorescence at EC20 calcium; 0% EC20 calcium, 100% full calcium; AID 493008; activation, % at 7.2 µM; P19429+P45379; 340,000 compounds, 0.24% hits;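 active means activation above the mean over all tested compounds plus 3 SD, cut at about 30% in these data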;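 further: rise in fluorescence read as greater calcium sensitivity of cardiac thin filaments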
# IDE cell activ – boosts human insulin-degrading enzyme activity in HEK cells. FAbeta-B cleavage, fluorescence polarization; 0% vehicle, 100% cell-free pure enzyme wells. AID 493087. P14735. activation, % at 5.96 µM. 340,000 compounds, 0.073% hits;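 active means activation above the mean of all tested compounds plus 3 SD, set per screening campaign, cut at about 17% in these data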
# TPT1 inhibitor – blocks Candida albicans tRNA 2'-phosphotransferase. 300,000 compounds, 0.81% hits. recombinant caTPT1, FP RNA substrate dephosphorylation. inhibition, % at 5 µM;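 active means inhibition above the mean of all tested compounds plus 3 SD, set per screening campaign, cut at about 24% in these data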;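 further: plate controls were DMSO alone for no effect and ferristatin control at 100 nM for full effect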
# IDE inh – inhibitors of human insulin-degrading enzyme in cells. P14735. HEK cells, FAbetaB cleavage, fluorescence polarization. inhibition, % at 5.59 µM. 320,000 compounds, 0.41% hits. AID 434962;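 active means percent inhibition above the average of all tested compounds plus 3 SD, set per screening campaign, cut at about 16% in these data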;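 further: IDE supplied by intact live HEK cells; FP after avidin binding of uncleaved biotin substrate so inhibition keeps polarization high; 0% = DMSO wells and 100% = 60 µM reference IDE inhibitor Ii1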
# CRFBP-R2 agonist – agonists of human CRF-binding protein/CRF-R2 receptor complex. 350,000 compounds, 0.46% hits. HEK293 CRF-R2/CRF-BP, calcium dye fluorescence (FLIPR); percent of saturating CRF peptide response. activation, % at 13.2 µM. AID 588473;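 active means activation of at least 50%, plus an integration ratio under a set limit after plate pattern correction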;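 further: plate controls were neutral control wells without compound for no effect and CRF at EC100 for full effect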
# Numbers without * were called inactive; i = inactive; x = not tested or not shown; + = active, no number.
SMILES,RTF Ca sens inh,cardiac RTF act,IDE cell activ,TPT1 inhibitor,IDE inh,CRFBP-R2 agonist
COC(=O)c1sc(N2C(=O)C(O)=C(C(=O)c3ccc(C)o3)C2c2ccc(F)cc2)nc1C (stereo not given),-16,18,-4,26*,2,2
CC1(C)CC(=O)C(C=Nc2ccc(C(=O)c3ccccc3)cc2N=CC2=C(O)CC(C)(C)CC2=O)=C(O)C1,-82,44*,6,-21,6,105*
CCN(CC)c1ccc2nc3c4ccccc4c(=O)cc-3oc2c1,x,x,x,x,x,23
N#C/C(=C/c1ccc(-c2ccc([N+](=O)[O-])cc2)o1)c1nnc(N2CCOCC2)n1-c1ccccc1,-5,-2,5,x,x,176*
CCOc1ccc2noc3c2c1C(=O)c1ccccc1-3,i,+,44*,-92,-11,0
Nc1cc(C(=O)N2CCN(c3cccc(Cl)c3)CC2)ccc1N1CC2CC(C1)c1cccc(=O)n1C2 (stereo not given),x,x,x,x,x,3
CC(C)[C@@H](C(=O)N[C@@H](C(=O)O)c1ccccc1)N1C(=O)N2CCc3c([nH]c4ccccc34)[C@@]2(C)C1=O,-2,1,7,1,4,1
CN(Cc1ccccc1)C(=O)c1ccc(NC(=O)C2CCCN(C(=O)OC(C)(C)C)C2)cc1 (stereo not given),-2,-2,3,x,-2,0
O=C(Nc1cc(S(=O)(=O)N2CCCCC2)ccc1O)c1ccccc1NS(=O)(=O)c1ccc(F)c(F)c1,-1,-7,7,-3,5,111*
CCCCNC1c2ccccc2C(=O)N1Cc1ccccc1 (stereo not given),-12,2,6,-2,7,2
CCCCN(C(=O)CCCSc1nc2ccccc2[nH]1)c1c(N)n(Cc2ccccc2)c(=O)[nH]c1=O,-12,-2,5,1,0,0
CN(C)NC(=S)Nc1ccc2nc(-c3ccccn3)c(-c3ccccn3)nc2c1,-3,-2,5,-3,-2,59*
COc1ccc2c(c1)c(CC(=O)Nc1cc(C)ccc1C)c(C)n2C(=O)c1ccc(Cl)cc1,6,0,7,0,2,89*
O=C(CNC(=O)c1cccc(-n2cccc2)c1)Nc1ccccc1Br,x,x,x,x,x,0
CC1(c2ccc(OC(F)F)cc2)NC(=O)N(CC(=O)c2ccc3c(c2)OCO3)C1=O (stereo not given),-3,-8,0,4,-1,86*
Cc1ccccc1CSc1nnc(C)c(=O)n1N,3,-5,3,5,3,1
CN(C)c1ccc(/C=N/N(CCO)C2=NS(=O)(=O)c3ccccc32)cc1,-308,316*,-33,-2,12,140*
Brc1cc(-c2ccccc2)nc(-c2ccccc2)n1,x,x,x,-2,0,4
CCCCn1c(N)c(Br)c(=O)[nH]c1=O,0,3,2,0,2,1
O=C(c1ccccc1C(=O)N1CCN(c2ccccc2)CC1)N1CCN(c2ccccc2)CC1,-15,32*,-5,-17,0,47
COc1cc(/C=C2\CCC(C)C3=C(c4cc(OC)c(OC)c(OC)c4)C(C#N)=C(N)OC32)cc(OC)c1OC (stereo not given),-57,40*,-2,x,x,63*
O=C(Nc1ccc(Cl)cc1Cl)c1ccc2c(=O)n3c(nc2c1)CCC3,2,-6,1,-1,-10,29
CSCCC(NC(=O)COc1ccccc1)C(=O)NCCOc1ccc(C)cc1 (stereo not given),-2,3,4,x,x,-2
COc1cccc(/C=N\NS(=O)(=O)c2ccccc2)c1OC,3,3,0,-4,-8,0
Cc1ccc(N2C(=O)c3cccc4c([N+](=O)[O-])ccc(c34)C2=O)c2cccnc12,-3,0,4,8,1,4
COc1ccc(N2C(=O)[C@@H]3[C@H](C2=O)[C@H]2c4ccccc4C=CN2[C@@H]3C(=O)Nc2ccccc2)cc1,-45,24,-6,102*,4,-1
COc1ccccc1NS(=O)(=O)c1ccc(C(=O)N2CCCC(C(F)(F)F)C2)cc1 (stereo not given),-6,-1,1,x,-3,11
COC(=O)/C=C1\SC(N)=NC1=O,-3,-1,-2,-3,8,0
CCNc1ccc2noc3c2c1C(=O)c1ccccc1-3,i,+,17,-37,-6,192*
